# Measurements taken from ChEMBL document CHEMBL1961873, “Compounds: GSK PKIS; Assays: Nanosyn kinase panel” (2012).
# Target: Calcium/calmodulin-dependent protein kinase type II subunit delta (Homo sapiens) (UniProt Q13557);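 further: mean percent inhibition of CAMK2D, from screening of the GSK Published Kinase Inhibitor Set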
# Details: at 1 µM
# Calcium/calmodulin-dependent protein kinase type II subunit delta (Homo sapiens), sequence (Q13557 whole entry): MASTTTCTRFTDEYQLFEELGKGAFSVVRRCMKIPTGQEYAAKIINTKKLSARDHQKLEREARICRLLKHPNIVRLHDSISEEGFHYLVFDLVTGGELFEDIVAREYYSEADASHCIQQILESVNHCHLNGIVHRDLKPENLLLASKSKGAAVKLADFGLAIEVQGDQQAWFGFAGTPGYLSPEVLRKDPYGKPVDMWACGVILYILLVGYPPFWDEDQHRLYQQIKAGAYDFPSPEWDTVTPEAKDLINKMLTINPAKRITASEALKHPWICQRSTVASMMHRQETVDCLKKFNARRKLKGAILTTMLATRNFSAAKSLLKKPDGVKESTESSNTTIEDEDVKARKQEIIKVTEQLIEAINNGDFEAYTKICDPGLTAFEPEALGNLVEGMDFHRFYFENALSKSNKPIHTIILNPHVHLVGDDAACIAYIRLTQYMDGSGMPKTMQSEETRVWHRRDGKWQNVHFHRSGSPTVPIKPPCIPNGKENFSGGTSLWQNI
row,SMILES,inhibition
1,CCn1c(-c2nonc2N)nc2c(C#CC(C)(C)O)nc(O[C@@H](CN)c3ccccc3)cc21,14.3%
2,Nc1nonc1-c1nc2cnccc2n1C1CCCCC1,4.05%
3,CCn1c(-c2nonc2N)nc2c(C#CC(C)(C)O)ncc(OCC3CCNCC3)c21,4.75%
4,NC(=O)c1sc(-n2cnc3cc(C(F)(F)F)ccc32)cc1OCc1ccccc1Br,1.35%
5,Cc1cc(-c2ccco2)cc(C)c1/C=C/c1cncc(-c2nn[nH]n2)c1,0.35%
6,NS(=O)(=O)c1ccc(-c2ccc3c(NC(=O)C4CC4)n[nH]c3c2)cc1,3.65%
7,COc1cc(C=NNc2ncnc3c2cnn3Cc2ccccc2)ccc1O,-0.47%
8,COc1cc2c(cc1Nc1nc(Nc3ccsc3C(N)=O)c3cc[nH]c3n1)N(C(=O)CN(C)C)CCC2,13%
9,COc1cccc(COc2cc(-n3cnc4ccccc43)sc2C(N)=O)c1,-0.84%
10,NS(=O)(=O)c1ccc(N/C=C2\C(=O)Nc3ccc4ncsc4c32)cc1,16.3%
11,COc1cccc(-n2ncc3c(N/N=C/c4ccncc4)ncnc32)c1,12.8%
12,CCn1c(-c2nonc2N)nc2c(C#CC(C)(C)O)ncc(OC[C@@H]3CCCN3)c21,0.35%
13,Fc1ccc(-c2ncn(C3CCNCC3)c2-c2ccnc(Oc3ccccc3)n2)cc1,2.5%
14,CCn1c(-c2nonc2N)nc2c(C#CCN)ncc(OCCCN)c21,-4.58%

# Target: T1, Calcium/calmodulin-dependent protein kinase type IV (Homo sapiens) (UniProt Q16566)
# T1 sequence (whole entry): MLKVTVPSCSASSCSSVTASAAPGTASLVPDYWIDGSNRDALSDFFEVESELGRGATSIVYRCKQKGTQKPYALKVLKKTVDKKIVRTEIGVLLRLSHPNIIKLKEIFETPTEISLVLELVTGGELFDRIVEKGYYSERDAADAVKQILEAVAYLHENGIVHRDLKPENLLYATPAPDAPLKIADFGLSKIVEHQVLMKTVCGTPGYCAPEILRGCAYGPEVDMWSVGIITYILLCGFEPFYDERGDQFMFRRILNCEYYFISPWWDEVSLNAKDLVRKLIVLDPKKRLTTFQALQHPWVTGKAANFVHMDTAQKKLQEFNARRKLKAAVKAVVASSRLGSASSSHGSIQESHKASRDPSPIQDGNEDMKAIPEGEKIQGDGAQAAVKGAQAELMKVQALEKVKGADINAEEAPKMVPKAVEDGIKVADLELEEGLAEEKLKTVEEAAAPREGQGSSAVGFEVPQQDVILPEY
# Details: at 0.1 µM
row,SMILES,inhibition
1,CCn1c(-c2nonc2N)nc2c(C#CC(C)(C)O)nc(O[C@@H](CN)c3ccccc3)cc21,-0.23%
2,Nc1nonc1-c1nc2cnccc2n1C1CCCCC1,1.07%
3,CCn1c(-c2nonc2N)nc2c(C#CC(C)(C)O)ncc(OCC3CCNCC3)c21,-2.07%
4,NC(=O)c1sc(-n2cnc3cc(C(F)(F)F)ccc32)cc1OCc1ccccc1Br,2.89%
5,Cc1cc(-c2ccco2)cc(C)c1/C=C/c1cncc(-c2nn[nH]n2)c1,1.45%
6,NS(=O)(=O)c1ccc(-c2ccc3c(NC(=O)C4CC4)n[nH]c3c2)cc1,0.18%
7,COc1cc(C=NNc2ncnc3c2cnn3Cc2ccccc2)ccc1O,-2.48%
8,COc1cc2c(cc1Nc1nc(Nc3ccsc3C(N)=O)c3cc[nH]c3n1)N(C(=O)CN(C)C)CCC2,2.85%
9,COc1cccc(COc2cc(-n3cnc4ccccc43)sc2C(N)=O)c1,2.92%
10,NS(=O)(=O)c1ccc(N/C=C2\C(=O)Nc3ccc4ncsc4c32)cc1,-1.62%
11,COc1cccc(-n2ncc3c(N/N=C/c4ccncc4)ncnc32)c1,-0.17%
12,CCn1c(-c2nonc2N)nc2c(C#CC(C)(C)O)ncc(OC[C@@H]3CCCN3)c21,0.16%
13,Fc1ccc(-c2ncn(C3CCNCC3)c2-c2ccnc(Oc3ccccc3)n2)cc1,-1.82%
14,CCn1c(-c2nonc2N)nc2c(C#CCN)ncc(OCCCN)c21,-6%

# Target: T1, Calcium/calmodulin-dependent protein kinase type IV (Homo sapiens)
# Details: at 1 µM
row,SMILES,inhibition
1,CCn1c(-c2nonc2N)nc2c(C#CC(C)(C)O)nc(O[C@@H](CN)c3ccccc3)cc21,4.51%
2,Nc1nonc1-c1nc2cnccc2n1C1CCCCC1,1.19%
3,CCn1c(-c2nonc2N)nc2c(C#CC(C)(C)O)ncc(OCC3CCNCC3)c21,-2.31%
4,NC(=O)c1sc(-n2cnc3cc(C(F)(F)F)ccc32)cc1OCc1ccccc1Br,1.08%
5,Cc1cc(-c2ccco2)cc(C)c1/C=C/c1cncc(-c2nn[nH]n2)c1,1.06%
6,NS(=O)(=O)c1ccc(-c2ccc3c(NC(=O)C4CC4)n[nH]c3c2)cc1,0.35%
7,COc1cc(C=NNc2ncnc3c2cnn3Cc2ccccc2)ccc1O,-3.98%
8,COc1cc2c(cc1Nc1nc(Nc3ccsc3C(N)=O)c3cc[nH]c3n1)N(C(=O)CN(C)C)CCC2,12.1%
9,COc1cccc(COc2cc(-n3cnc4ccccc43)sc2C(N)=O)c1,-0.29%
10,NS(=O)(=O)c1ccc(N/C=C2\C(=O)Nc3ccc4ncsc4c32)cc1,-1.06%
11,COc1cccc(-n2ncc3c(N/N=C/c4ccncc4)ncnc32)c1,-1.96%
12,CCn1c(-c2nonc2N)nc2c(C#CC(C)(C)O)ncc(OC[C@@H]3CCCN3)c21,-0.65%
13,Fc1ccc(-c2ncn(C3CCNCC3)c2-c2ccnc(Oc3ccccc3)n2)cc1,-2.43%
14,CCn1c(-c2nonc2N)nc2c(C#CCN)ncc(OCCCN)c21,-5.56%

# Target: T2, Serine/threonine-protein kinase Chk1 (Homo sapiens) (UniProt O14757);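 further: reported figure is the mean percent inhibition of CHEK1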
# T2 sequence (whole entry): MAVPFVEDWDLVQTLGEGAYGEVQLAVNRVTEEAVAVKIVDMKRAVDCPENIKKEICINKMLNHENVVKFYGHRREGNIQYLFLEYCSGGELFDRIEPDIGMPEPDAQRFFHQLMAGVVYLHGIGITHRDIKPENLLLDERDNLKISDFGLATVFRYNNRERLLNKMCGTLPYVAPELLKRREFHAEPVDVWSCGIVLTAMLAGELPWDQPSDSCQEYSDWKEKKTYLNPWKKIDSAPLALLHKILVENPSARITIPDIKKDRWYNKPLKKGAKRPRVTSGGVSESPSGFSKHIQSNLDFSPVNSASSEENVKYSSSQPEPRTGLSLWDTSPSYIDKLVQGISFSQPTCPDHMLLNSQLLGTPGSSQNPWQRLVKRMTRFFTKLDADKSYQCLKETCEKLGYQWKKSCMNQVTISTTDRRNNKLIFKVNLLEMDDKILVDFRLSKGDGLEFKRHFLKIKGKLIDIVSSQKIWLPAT
# Details: at 0.1 µM
row,SMILES,inhibition
1,CCn1c(-c2nonc2N)nc2c(C#CC(C)(C)O)nc(O[C@@H](CN)c3ccccc3)cc21,-3.48%
2,Nc1nonc1-c1nc2cnccc2n1C1CCCCC1,-0.67%
3,CCn1c(-c2nonc2N)nc2c(C#CC(C)(C)O)ncc(OCC3CCNCC3)c21,-0.5%
4,NC(=O)c1sc(-n2cnc3cc(C(F)(F)F)ccc32)cc1OCc1ccccc1Br,-0.06%
5,Cc1cc(-c2ccco2)cc(C)c1/C=C/c1cncc(-c2nn[nH]n2)c1,-8.36%
6,NS(=O)(=O)c1ccc(-c2ccc3c(NC(=O)C4CC4)n[nH]c3c2)cc1,1.61%
7,COc1cc(C=NNc2ncnc3c2cnn3Cc2ccccc2)ccc1O,-2.18%
8,COc1cc2c(cc1Nc1nc(Nc3ccsc3C(N)=O)c3cc[nH]c3n1)N(C(=O)CN(C)C)CCC2,-2.04%
9,COc1cccc(COc2cc(-n3cnc4ccccc43)sc2C(N)=O)c1,2.18%
10,NS(=O)(=O)c1ccc(N/C=C2\C(=O)Nc3ccc4ncsc4c32)cc1,7.84%
11,COc1cccc(-n2ncc3c(N/N=C/c4ccncc4)ncnc32)c1,3.28%
12,CCn1c(-c2nonc2N)nc2c(C#CC(C)(C)O)ncc(OC[C@@H]3CCCN3)c21,-1.63%
13,Fc1ccc(-c2ncn(C3CCNCC3)c2-c2ccnc(Oc3ccccc3)n2)cc1,-1.72%
14,CCn1c(-c2nonc2N)nc2c(C#CCN)ncc(OCCCN)c21,-3.81%
